Bioassay records: PubChem BioAssay, National Center for Advancing Translational Sciences (NCATS)
An excerpt weighted towards active compounds, which were near 8.1% of everything screened.
Epigenetic reg = regulators of epigenetic silencing causing reporter derepression in mouse cells; murine LDR cells, GFP reporter derepression, 30 h; AID 1865; hit rate 0.2% among 280,000; Potency, µM (series often up to 53.9 µM), actives largely listed as activators; note: nearly all actives have a fitted effect of over 60% in size
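Reporter derepression read as number of fluorescent GFP-positive objects, 20-120 um in size, counted by laser-scanning cytometer. Mouse LDR line with an epigenetically silenced CMV-GFP locus; compound incubation 30 h, 37 C.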
RORg inh = ROR gamma (mouse) transcription inhibition; P51450; Drosophila S2 Gal4-RORgamma UAS-luciferase reporter, 20 h; Potency, µM (highest dose often 53.6 µM), most hits filed as inhibitors; hit rate 5.4% among 310,000; note: nearly all actives have a fitted effect of over 60% in size
Target sequence (P51450 whole entry, looked up, the tested form may be a part): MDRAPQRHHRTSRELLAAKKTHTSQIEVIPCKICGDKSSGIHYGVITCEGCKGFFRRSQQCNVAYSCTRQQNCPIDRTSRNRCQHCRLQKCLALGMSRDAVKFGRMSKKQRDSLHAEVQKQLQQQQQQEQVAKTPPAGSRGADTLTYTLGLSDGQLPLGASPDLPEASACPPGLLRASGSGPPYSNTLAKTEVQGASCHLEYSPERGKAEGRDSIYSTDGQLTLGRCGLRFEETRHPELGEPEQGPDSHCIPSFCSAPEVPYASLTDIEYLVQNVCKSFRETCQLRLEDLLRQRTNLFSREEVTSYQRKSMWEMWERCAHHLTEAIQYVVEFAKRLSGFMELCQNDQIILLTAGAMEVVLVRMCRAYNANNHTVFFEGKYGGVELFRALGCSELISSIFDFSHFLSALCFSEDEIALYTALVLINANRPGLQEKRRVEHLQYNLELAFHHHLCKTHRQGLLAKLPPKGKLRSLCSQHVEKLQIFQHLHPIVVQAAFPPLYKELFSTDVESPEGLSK
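Stably transfected Drosophila Schneider cells are the test system, with ROR gamma fused to Gal4 and luciferase under UAS control; luminescence is read after 20 hr of 700 uM copper sulfate induction at ambient temperature.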
ClpP mod = qHTS Assay for Activators of ClpP | purified B. subtilis ClpP, FRET peptide cleavage, 20 min | Potency, µM (titrated, usually from 57.5 µM) | hit rate 1.9% among 340,000 | ATP-dependent Clp protease proteolytic subunit (Bacillus subtilis (strain 168)), P80244 | AID 651965, 2013; active = well fitted falling curve with a large enough effect; inconclusive = small, poorly fitted or top-dose-only effect; inactive = no such curve, though single readings can be large or run the other way; note: the source files actives as falling curves though it sought activators and does not explain the sign; nearly all actives have a fitted effect of over 65% in size
Target sequence (P80244 whole entry, looked up): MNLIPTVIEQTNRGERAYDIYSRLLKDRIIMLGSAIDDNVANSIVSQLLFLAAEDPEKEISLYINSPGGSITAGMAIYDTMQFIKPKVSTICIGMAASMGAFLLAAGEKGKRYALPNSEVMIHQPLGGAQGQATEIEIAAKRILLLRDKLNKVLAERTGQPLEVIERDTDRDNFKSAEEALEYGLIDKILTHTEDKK
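Buffer: 100 mM Tris/HCl pH8, 100 mM KCl, 0.05% low protease BSA, 2.5% glycerol, 0.01% Tween-20. ClpP 10 microg/mL final; 20 min RT; delta FRET normalized to ADEP and DMSO controls.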
PINK1 expr mod = changes PINK1 expression. PINK1 immunofluorescence, high-content cytometry, 24 h. Potency, µM (top dose mostly 76.6 µM), usual class: activators. hit rate 0.2% among 410,000. AID 624263; active = well fitted activation curve with a large enough effect; inconclusive = small, poorly fitted or top-dose-only effect; cell line not stated here; note: nearly all actives have a fitted effect of over 65% in size
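Stable cell line treated 24 h with compounds at 5 concentrations (CCCP controls), then fixed and immunostained for PINK1 plus nuclear and cell stains; PINK1 immunofluorescence quantified by laser-scanning microplate cytometry.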
Gal4-VP16 FLuc = Gal4-VP16 reporter inhibition counter-screen | Drosophila S2 Gal4-VP16 UAS-luciferase, luminescence, 20 h | Potency, µM (top dose mostly 53.6 µM), actives largely listed as inhibitors | hit rate 3.5% among 310,000 | AID 2546;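 note: Gal4-VP16 expression switched on by copper sulfate through the metallothionein promoter; nearly all actives have a fitted effect of over 50% in size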
Sfp PPTase inh = blocks B. subtilis Sfp PPTase activity; Potency, µM, most hits filed as inhibitors; Q9F4F7; AID 1490; Biochemical Sfp PPTase activity, qHTS; hit rate 3.5% among 310,000;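 note: the enzyme is Sfp with the accession as filed and its product quenches rhodamine fluorescence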
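With Hepes-Na pH 7.6 buffer containing 10 mM MgCl2, Sfp (15 nM) modified BHQ-2-YbbR (12.5 uM) using rhodamine-CoA (5 uM). Two reads 30 minutes apart at 525/598 nm yielded each well's rate.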
Hits are given with their value; – = inactive; ? = inconclusive; · = no result given; ! = not active in a repeat; [ ] = another dose, or the depositor's remark. Unless noted, calls come from the whole dose curve; as a rule, active = well fitted curve in the direction sought with a large enough effect; inconclusive = small, poorly fitted or top-dose-only effect, or another doubt; inactive = no such curve, though single readings can be large; an effect the other way counts as inactive or inconclusive.

SMILES	Epigenetic reg	RORg inh	ClpP mod	PINK1 expr mod	Gal4-VP16 FLuc	Sfp PPTase inh
CCn1ccnc1CN(C)Cc1nc(-c2cccc(Cl)c2)no1	–	18µM	·	–	–	–
COc1ccc2c(c1)CCc1c(C(=O)Nc3ccccc3C(F)(F)F)noc1-2	–	·	–	–	·	·
CCc1ccc(NC(=S)N(Cc2ccccc2)Cc2ccccn2)cc1	–	0.316µM	–	–	?	–
CCn1c(=NC(=O)CCS(=O)(=O)c2ccccc2)sc2cccc(OC)c21	·	–	–	–	16µM	–
CCn1c(=NC(=O)c2ccc(S(=O)(=O)N3CCOCC3)cc2)sc2cccc(OC)c21	–	–	32µM	–	?	–
O=S(=O)(c1ccc(-c2cnc(C3CC3)o2)cc1)N1CCN(c2ccccc2F)CC1	–	·	28µM	–	·	·
CN(CC(=O)NCc1ccccc1Cl)S(=O)(=O)c1ccc2c(c1)c(=O)n(C)c(=O)n2C	–	·	–	–	·	·
CCN(CC)c1ccc(S(=O)(=O)N2CCOCC2)cc1NC(=O)Cn1nc(C)c([N+](=O)[O-])c1C	·	·	–	–	·	·
O=C(Cn1nnc(-c2ccccc2)n1)N=Nc1c(O)[nH]c2ccccc12	–	–	–	–	–	89µM
COC(=O)[C@H]1C2CC3c4[nH]c5ccccc5c4CCN3CC2CC[C@@H]1O (stereo partly specified)	–	·	·	·	·	–
CCOC(=O)C1CCCN(CC(=O)c2ccc(F)cc2)C1 (stereo unspecified)	·	–	–	–	–	50µM
O=C(c1ccccc1)c1cc2ccccc2oc1=O	·	–	–	–	?	–
Cc1ccc(C(=O)CCS(=O)(=O)c2ccc(F)cc2)cc1	·	3.2µM	–	–	3.5µM	–
COc1ccc(-c2cc(=O)c3c(O)c(OC)c(O)cc3o2)cc1	–	?	–	–	10µM	–
NCCOB(c1ccccc1)c1ccccc1	–	?	·	–	?	56µM!
COC(=O)c1ccc(NC(=O)CCNS(=O)(=O)c2cccc3nsnc23)cc1	–	·	–	–	·	·
CN(CCc1ccccn1)Cc1ccc(Cl)c(Cl)c1	·	–	·	–	–	–
CCCNC(=O)NS(=O)(=O)c1ccc(Cl)cc1	–	–	–	–	–	–
CC(=O)Nc1nc2ccccc2n1CCOc1ccccc1Cl	–	0.79µM	–	–	1.3µM	–
COc1ccc(N2C(=S)NC(C)(C)CC2(C)c2ccc(OC(C)=O)cc2OC(C)=O)cc1 (stereo unspecified)	–	10µM	·	–	?	–
Cc1[nH]c(=O)c(C#N)c2c1COC(C)(C)C2	–	–	·	–	–	–
CN(Cc1ccccc1)/[N+]([O-])=N/Oc1ccc([N+](=O)[O-])cc1[N+](=O)[O-]	·	·	·	–	·	·
Cc1cc(/C=N/Nc2nc(N)ncc2[N+](=O)[O-])c(C)n1-c1ccccc1F	–	1.6µM	·	·	7.1µM	50µM
Cc1cc(C=C2C(=O)c3ccccc3C2=O)c(C)n1C	–	?	–	–	–	–
CCOC(=O)C1=C(C)NC(=S)NC1c1ccc(C)s1 (stereo unspecified)	–	8.91µM	·	–	?	–
SMILES	Epigenetic reg	RORg inh	ClpP mod	PINK1 expr mod	Gal4-VP16 FLuc	Sfp PPTase inh
CCOC(=O)c1ccc(N=C2NC(=O)CS2)cc1	–	–	–	–	–	–
O=C(CC1SC2=NCCN2C1=O)Nc1ccc(Br)cc1 (stereo unspecified)	–	–	–	–	–	–
CCN(CC)CCCNC(=O)C1CCN(S(C)(=O)=O)CC1	–	·	–	–	·	·
CCn1c(N)c(C(=O)Nc2ccccc2C(=O)OC)sc1=S	–	–	–	–	–	35µM
Cn1cc(-c2cc3n(n2)CCC(=O)N3CCCC(=O)Nc2ccccc2F)c2ccccc21	–	·	–	–	·	·
Cc1ccc(-c2csc3nc(C)n(-n4cccc4)c(=O)c23)o1	–	–	–	–	–	56µM
Clc1ccccc1-c1nc(Nc2ccncc2)c2ccccc2n1	·	11µM	·	–	–	–
N/C(=N\OC(=O)c1ccc(Cl)cc1)c1nonc1N	–	–	–	7.9µM	–[0.365 µM]	–
Cc1cccc2sc(NNC(=O)c3ccc(S(=O)(=O)N4CC(C)CC(C)C4)cc3)nc12 (stereo unspecified)	–	0.71µM	–	40µM	1.4µM	?
Clc1cccc(-c2ccc(/C=N/n3cnnc3)o2)c1	–	–	–	–	–	–
O=C(CN1CCOCC1)Nc1ccc(-c2nc3ccccc3[nH]2)cc1	–	–	25µM	–	–	–
Cc1ccc(C(=O)N2CCCC(N(C)Cc3ccccc3)C2)s1 (stereo unspecified)	·	–	22µM	–	–	–
Cc1ccc(NC2Nc3cc(C)nn3S2)c(C)c1 (stereo unspecified)	–	3.55µM	·	–	?	–
Cn1cccc1CNC(=S)Nc1cc(F)cc(F)c1	–	–	·	–	–	–
Cc1cc(C(=O)Nc2ccc(N3CCCC3)c(Cl)c2)ccc1[N+](=O)[O-]	–	?	·	–	–	–
COc1ccc(NC(=O)C(=O)NCCc2csc(-c3ccc(Cl)cc3)n2)cc1OC	–	·	–	–	·	·
Cc1ccc(-n2c(C)n[nH]c2=S)cc1	–	11µM	–	–	?	–
COc1ccccc1N1C(=O)C2CC=CC(C)C2C1=O (stereo unspecified)	–	–	3.2µM	–	–	–
Oc1c(C(c2ccc(Cl)cc2)N2CCCC2)sc2nc(-c3ccco3)nn12 (stereo unspecified)	–	·	–	–	·	·
Cc1ccc(OCCSc2ncccn2)c(C)c1	–	10µM	–	–	?	–
Cc1c(C(=O)N2CCOc3ccccc3C2)sc2ncnc(NCCCN3CCOCC3)c12	·	·	·	–	·	·
N=C(N)S/C=C\C(=O)O	?	32µM	·	·	32µM	7.9µM
CN(C)/N=C/c1ccc(/C=N/NC(N)=S)o1	–	14µM	·	–	?	45µM
Cc1ccccc1NC(=O)Cc1c(O)c2ccccc2[nH]c1=O	–	–	16µM	–	–	–
CCC(=O)N1CCc2cc(Br)cc(S(=O)(=O)CCC(=O)NCCc3ccc(Cl)cc3)c21	–	·	–	–	·	·
SMILES	Epigenetic reg	RORg inh	ClpP mod	PINK1 expr mod	Gal4-VP16 FLuc	Sfp PPTase inh
O=C(C[N+]12CCCc3cccc(c31)CCC2)c1ccc(Cl)c2ccccc12	·	·	–	·	·	·
CC(=O)N1CCN(c2ccc(NCc3ccc(F)cc3)cc2)CC1	–	–	–	–	–	40µM
S=C1NCCc2ccc(Cl)cc2C1c1ccccc1Cl (stereo unspecified)	–	5.01µM	–	–	3.55µM	–
Cn1c(N)c(C(=O)/C=C/c2ccccc2)c(=O)[nH]c1=O	–	–	·	–	–	50µM
COc1ccc(NC(=O)CSc2nc(-c3ccccc3)nc3c2Cc2c(CO)cnc(C)c2O3)cc1Cl	–	·	–	–	·	·
CCOc1ccc(NC(=O)Cn2c(=O)n(-c3ccc(C)cc3)c(=O)c3cc(OC)c(OC)cc32)cc1	–	·	–	–	·	·
CCN(C(=O)Cn1c(=O)oc2cc(S(=O)(=O)N3CCCC3)ccc21)c1cccc(C)c1	–	·	–	–	·	·
